# HepG2 tox – counter-screen for TGF-b inhibitors: cytotoxicity in HepG2 cells; HepG2 CAGA-GFP viability, ATP luminescence, 18 h; Potency, µM (top dose mostly 46.1 µM), inactives show at the top dose activity change, negative = cytotoxicity, hits mostly cytotoxic; hit rate 0.76% among 410,000; AID 588856; also: potency is read from the fitted curve at half-maximal effect
#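 HepG2 CAGA-GFP cells (1000/well, DMEM with 1% FBS) received compound, then TGF-beta at 500 pg/mL final, and were incubated 18 hours at 37 degrees C. Viability was read by CellTiter-Glo luminescence. Media-only wells were set as complete cell-killing and DMSO as no toxicity.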
# TDP1 cell CPT – DT40-hTDP1 cell growth loss with CPT. hit rate 12% among 420,000. Potency, µM (series often up to 46.2 µM), inactives show top-dose activity change, negative = growth inhibition, hits mostly inhibitors. AID 686979. chicken DT40 Tdp1-/-;hTDP1 cells + 20 nM CPT, ATP luminescence, 48 h; also: potency is read from the fitted curve at half-maximal effect; % is scaled to controls: 0 for no effect and ±100 for the full control effect; nearly all actives have a fitted effect of over 55% in size
#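 Cell growth measured by CellTiter-Glo luminescence after a minimum 48 h, 37 C compound exposure with 20 nM CPT in Tdp1-knockout DT40 cells stably expressing hTDP1, seeded 400/well; qHTS titration format.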
# TGFb inhibitor – TGF-b pathway inhibition; hit rate 1.2% among 410,000; HepG2 CAGA-GFP TGF-b/SMAD3 reporter, GFP fluorescence, 18 h; TGF-beta stimulated, 500 pg/mL final; Potency, µM (titrated, usually from 46.1 µM), for the others: at the highest dose activity, negative = inhibition, actives largely listed as inhibitors; also: potency is read from the fitted curve at half-maximal effect; % is scaled to controls: 0 for no effect and ±100 for the full control effect; nearly all actives have a fitted effect of over 65% in size
#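 HEPG2 CAGA-GFP cells (1000/well, DMEM with 1% FBS) were pre-incubated 2 h at 37 degrees C, given compound by pin tool, then stimulated with TGF-beta at 500 pg/mL final for 18 h before per-cell GFP fluorescence imaging.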
# TDP1 cell noCPT – qHTS for Inhibitors of human tyrosyl-DNA phosphodiesterase 1 (TDP1): qHTS in cells in absence of CPT. DT40 Tdp1-/- hTDP1 cells, no CPT, ATP luminescence, 48 h. Potency, µM (top dose mostly 46.2 µM), for the others: at the top dose activity change, negative = growth inhibition, usual class: inhibitors. hit rate 15% among 420,000; also: potency is read from the fitted curve at half-maximal effect; % is scaled to controls: 0 for no effect and ±100 for the full control effect; nearly all actives have a fitted effect of over 55% in size
#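 No-CPT arm: Tdp1-/-;hTDP1 DT40 cells (400/well) plus compounds, incubated ≥48 hr at 37 °C. Readout CellTiter-Glo luminescence.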
# IL-1B inflam inh – inflammasome signaling inhibition, IL-1 beta readout; THP-1 LPS/ATP IL-1B secretion, AlphaLISA, 16 h; hits give low values; activity change, % at 57.5 µM; hit rate 4.7% among 360,000; in the data active = activity change below about -50%; inconclusive = mostly about -30% to -49%; also: % is scaled to controls: 0 for no effect and ±100 for the full control effect
#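 THP-1 cells pretreated 1 hr with compounds (up to 57.5 uM final), then stimulated with LPS (250 ng/mL final) plus ATP (1.25 mM final); secreted IL-1B measured by AlphaLISA after 16 hr, decreased signal indicating inhibition.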
# TDP1 block – blocks human tyrosyl-DNA phosphodiesterase 1; Q9NUW8; recombinant TDP1, AlphaScreen DNA substrate cleavage; Potency, µM (series often up to 130 µM), inactives show at the top dose activity change, negative = inhibition, most hits filed as inhibitors; hit rate 0.28% among 350,000; AID 485290; also: potency is read from the fitted curve at half-maximal effect; % is scaled to controls: 0 for no effect and ±100 for the full control effect; nearly all actives have a fitted effect of over 40% in size
# Target sequence (Q9NUW8 whole entry, looked up): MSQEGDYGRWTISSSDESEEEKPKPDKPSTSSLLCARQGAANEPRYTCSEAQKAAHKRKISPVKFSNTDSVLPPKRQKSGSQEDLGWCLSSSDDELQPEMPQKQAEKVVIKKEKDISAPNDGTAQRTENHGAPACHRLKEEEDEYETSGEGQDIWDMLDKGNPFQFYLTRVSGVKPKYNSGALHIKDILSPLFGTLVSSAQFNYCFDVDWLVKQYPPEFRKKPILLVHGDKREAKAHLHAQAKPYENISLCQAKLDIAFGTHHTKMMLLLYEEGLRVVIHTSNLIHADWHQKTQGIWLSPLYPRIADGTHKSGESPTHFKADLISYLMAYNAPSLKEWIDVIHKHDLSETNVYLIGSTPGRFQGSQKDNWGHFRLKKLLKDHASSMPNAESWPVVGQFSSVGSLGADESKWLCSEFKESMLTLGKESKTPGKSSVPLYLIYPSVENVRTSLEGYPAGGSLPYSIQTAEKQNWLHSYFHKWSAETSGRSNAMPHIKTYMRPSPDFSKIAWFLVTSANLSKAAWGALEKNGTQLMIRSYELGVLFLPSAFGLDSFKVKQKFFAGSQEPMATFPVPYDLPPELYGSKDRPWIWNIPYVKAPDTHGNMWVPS
#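 E. coli-derived human Tdp1, 1 nM final. Cpd preinc 15 min RT; substrate 15 nM final, 5 min RT; AS bead mix 10 ug/ml final, 10 min RT. Signal loss = tyrosine-FITC cleavage. No-enzyme wells = max signal.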
# * = called active by the depositor; ? = inconclusive; . = no result given; ! = repeats disagree; [ ] = remark or other dose. Hits are enriched below; roughly 19% of the tested compounds scored in any of these assays. Unless noted, calls follow the shape of the dose curve; as a rule, active = well fitted curve in the direction sought with a large enough effect; inconclusive = small, poorly fitted or top-dose-only effect, or another doubt; inactive = no such curve, though single readings can be large; an effect the other way counts as inactive or inconclusive.
SMILES,HepG2 tox,TDP1 cell CPT,TGFb inhibitor,TDP1 cell noCPT,IL-1B inflam inh,TDP1 block
Cc1ccccc1CNC(=O)CN(c1ccccc1Cl)S(C)(=O)=O,-4.2%,-12.9%,-10.5%,-6.4%,-0.2,.
Cc1ccccc1-c1nc(CS(=O)(=O)CC(=O)Nc2cc(F)ccc2F)c(C)o1,-19.6%,?,?,20.6µM*,16.6,0.0%
C=CCNC(=O)Nc1ccc(F)c(Cl)c1,0.5%,-18.9%,-2.7%,-9.9%,-1.6,-8.0%
O=C(Nc1ccccc1)c1nc[nH]c1C(=O)NCCCNC(=O)c1[nH]cnc1C(=O)Nc1ccccc1,1.0%,?,26.5%,14.6µM*,13.9,0.5%
COc1cccc(N2CCN(C(=O)c3ccc(CS(=O)c4ccccc4Cl)o3)CC2)c1 (stereo not given),-34.7%,0.0291µM*,11.2µM*,0.0052µM*,55.2,10.2%
Nc1ccc(-c2cc(NC=O)c3ncc(-c4cccc(C(F)(F)F)c4)n3c2)cn1,-24.7%,16.4µM*,?,10.3µM*,-21.6,.
CC(Sc1nncs1)C(=O)Nc1ccc(Cl)cn1 (stereo not given),2.4%,-10.5%,37.9%,-5.2%,-12.7,0.0%
O=C1CC(N(CCc2ccccc2)C(=S)Nc2ccccc2)C(=O)N1c1ccc(Br)cc1 (stereo not given),2.24µM*,16.4µM*,?,18.4µM*,-12.4,2.8%
Cc1cccc(C)c1NC(=O)CSc1nc2ccccc2c2nc(CCc3c(C)n[nH]c3C)nn12,-2.5%,-17.1%,8.2%,-29.3%,.,2.5%
Cc1ccc(CN(C(=O)c2csnn2)C(C(=O)NC2CCCC2)c2ccco2)cc1 (stereo not given),0.9%,-27.2%,0.2%,?,?,8.4%
COC(=O)c1ccc2c(c1)C(C)(C)C(/C=C/c1ccc(OC)c(OC)c1OC)=[N+]2C,-94.3%,0.82µM*,10µM*,0.651µM*,-116.5*,5.8%
CCc1ccc(NC(=O)CN2C(=O)C(c3ccc(C)cc3)=NC23CCCCC3)cc1,-17.3%,?,.,?,.,5.1%
COc1cccc(Cn2nnc3c(=O)[nH]c(C4CCN(C(=O)c5ccccc5Cl)CC4)nc32)c1,-22.1%,?,?,?,.,7.4%
O=C(CSc1nnc2scc(-c3ccc(Cl)cc3)n12)Nc1ccc(F)cc1,-18.0%,-8.0%,-1.3%,-20.1%,.,.
COc1ccc(-c2[nH]c3ccccc3c2SCCNC(=O)c2ccccc2)cc1,-34.9%,13µM*,?,9.2µM*,-1.2,-1.3%
O=S(=O)(c1ccc(F)cc1)N1CCN(S(=O)(=O)c2ccc3c(c2)OCCO3)CC1,8.7%,.,2.3%,.,.,1.0%
COc1ccc2[nH]c(=O)c(CNc3ccccc3)cc2c1,-22.0%,4.11µM*,-20.8%,?,-6.5,-3.1%
CCC1CCCCN1C(=O)Cn1c(=O)oc2cc(S(=O)(=O)N3CCCCC3)ccc21 (stereo not given),-18.9%,-25.8%,-21.2%,-26.0%,.,-8.8%
O=C(Nc1ccc(Cl)c(C(F)(F)F)c1)C(Cc1ccccc1)NS(=O)(=O)c1ccc(Br)s1 (stereo not given),-11.6%,-9.0%,-5.6%,-22.4%,.,-6.4%[12.3 µM]
COc1cc2nccc(Oc3ccc(NC(=O)Nc4ccc(F)cc4F)c(F)c3)c2cc1OC,.,.,.,.,.,-2.3%
CCc1nc(SCC(=O)Nc2ccccc2OC)c2c(C)c(C)sc2n1,-11.9%,?,-11.1%,20.6µM*,?,.
COc1ccc(C(=O)c2ccc(OC)cc2OC)cc1,1.3%,-102.5%,-14.3%,5.8µM*,34.3,1.3%
COc1ccc(/C=C2\CCC(C3CCCC3)C2=O)c(OC)c1OC (stereo not given),-7.0%,?,3.0%,18.4µM*,-8.3,.
COc1ccc(C2NC(=O)NC(C)=C2C(=O)OC2CCC(C)CC2)cc1 (stereo not given),-16.7%,?,?,18.4µM*,-64.5*,4.5%
O=C1CC(c2ccco2)Cc2nc(Nc3ccc(F)cc3)ncc21 (stereo not given),-36.3%,?,-5.3%,23.1µM*,?,7.1%
SMILES,HepG2 tox,TDP1 cell CPT,TGFb inhibitor,TDP1 cell noCPT,IL-1B inflam inh,TDP1 block
CCc1cc(C(=O)N2CCCC(C(=O)c3cccc(OC(C)C)c3)C2)n(C)n1 (stereo not given),-10.9%,16.4µM*,-18.6%,18.4µM*,24.1,6.2%
COc1ccc(C(=O)NCc2ccon2)cc1OC1CCN(C(C)C)CC1,-5.6%,-0.7%,-5.1%,21.7%,-21.8,-0.1%
CCN1CCN(CCCNC(=O)c2cnn(-c3ccccc3)c2C2CCN(C(=O)OC(C)(C)C)CC2)CC1,-17.6%,-9.9%,-19.9%,0.5%,.,-3.2%
Cc1ccc(N(C)C(=O)c2cc(S(=O)(=O)N3CCCC3)cn2C)cc1,-12.5%,-29.4%,?,-25.9%,-24.4,.
CC1CCCCC12NC(=O)N(CC(=O)Nc1ccc(N3CCCCC3)cc1)C2=O (stereo not given),-17.2%,?,2.3%,?,-4.9,0.0%
COC(=O)c1cc(=O)n(Cc2cccs2)c(=Nc2ccc(F)cc2)s1,-73.0%,?,?,20.6µM*,-3.9,.
CCOc1nc(-c2ccccc2)ccc1-c1noc(-c2cccnc2)n1,-19.4%,-14.3%,-0.8%,3.66µM*,16.8,.
O=C(NC(NC(=S)Nc1c(Cl)cc(Cl)cc1Cl)C(Cl)(Cl)Cl)OCc1ccccc1 (stereo not given),-26.2%,?,?,16.4µM*,-58.4*,-1.1%
Cn1c(=O)c2c(ncn2Cc2ccc(Cl)cc2)n(C)c1=O,1.7%,5.8µM*,-1.0%,16.4µM*,8.0,8.6%
c1ccc2c(c1)NC1(CCCC1)n1c-2nc2ccccc21,-22.4%,?,-18.4%,?,-79.3*,1.0%
Cc1ccc(S(=O)(=O)C2(C(=O)Nc3ccc(C)c(Cl)c3)CC2)cc1,-0.8%,-22.0%,-11.6%,?,.,-5.5%
COc1cc(CN2CCCC(C(=O)c3ccccc3SC)C2)cc(OC)c1 (stereo not given),-15.7%,14.6µM*,?,?,39.1,9.9%
CC1=C(c2ccc(C)c(C)c2)S(=O)(=O)N=C1N1CCC(C(=O)N2CCC(C(N)=O)CC2)CC1,-1.9%,3.5%,4.0%,6.7%,.,3.2%
Cc1ccc(SCc2nc(-c3ccc(C(=O)NCc4ccccc4Cl)cc3)oc2C)cc1,-16.4%,8.2µM*,-0.4%,9.2µM*,.,5.6%
O=C1CCCC/C1=C\Nc1ccc(S(=O)(=O)Nc2cnc3ccccc3n2)cc1,4.1%,0.3%,2.4%,4.7%,7.4,0.0%

# High-throughput results as filed in PubChem.
